# Reference: PMC7862700, “An all-to-all approach to the identification of sequence-specific readers for epigenetic DNA modifications on cytosine”
# Key:
# Assay in all cases: DAPPL (digital affinity profiling via proximity ligation, sequencing); 10 mM Tris-HCl pH 7.5, 50 mM NaCl, 1 mM DTT, 4% glycerol, room temperature, 30 min; GST-TFs on glutathione beads, 16-mer random dsDNA library, 0.1% formaldehyde crosslink after washing; high values mean tight binding
# FEV = target: T1, FEV (Homo sapiens, UniProt Q99581 1-238); settings: protein: recombinant; tags: N-terminal GST; dsDNA, one strand shown
# T1 sequence: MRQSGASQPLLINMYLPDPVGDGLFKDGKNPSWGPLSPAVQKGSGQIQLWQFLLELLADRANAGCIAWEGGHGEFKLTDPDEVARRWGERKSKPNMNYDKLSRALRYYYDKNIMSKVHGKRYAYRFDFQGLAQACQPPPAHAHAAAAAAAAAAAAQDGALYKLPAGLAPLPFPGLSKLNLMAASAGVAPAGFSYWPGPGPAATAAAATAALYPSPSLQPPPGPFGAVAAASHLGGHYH
# Method in brief: (§1)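 The binding signal reported is, for every hexamer, its read frequency for a factor over its read frequency for the tag-only sample. Reads came from pools of yeast-expressed, GST-fused human transcription factors on glutathione beads, barcoded with DNA and mixed with that sample, which were incubated with 200 nmole of a random double-stranded 16-mer DNA library in Tris/NaCl/DTT/glycerol buffer at room temperature for 30 min. After washing, the pools were crosslinked with 0.1% formaldehyde, proximity-ligated with BsaI/T4 ligase for 1 h at 37 °C, PCR-amplified and sequenced on an Illumina NextSeq500.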
# ETV5 = ETV5 (Homo sapiens, UniProt P41161 1-510); settings: protein: recombinant; tags: N-terminal GST; dsDNA, one strand shown
# Sequence of ETV5 (P41161 whole entry): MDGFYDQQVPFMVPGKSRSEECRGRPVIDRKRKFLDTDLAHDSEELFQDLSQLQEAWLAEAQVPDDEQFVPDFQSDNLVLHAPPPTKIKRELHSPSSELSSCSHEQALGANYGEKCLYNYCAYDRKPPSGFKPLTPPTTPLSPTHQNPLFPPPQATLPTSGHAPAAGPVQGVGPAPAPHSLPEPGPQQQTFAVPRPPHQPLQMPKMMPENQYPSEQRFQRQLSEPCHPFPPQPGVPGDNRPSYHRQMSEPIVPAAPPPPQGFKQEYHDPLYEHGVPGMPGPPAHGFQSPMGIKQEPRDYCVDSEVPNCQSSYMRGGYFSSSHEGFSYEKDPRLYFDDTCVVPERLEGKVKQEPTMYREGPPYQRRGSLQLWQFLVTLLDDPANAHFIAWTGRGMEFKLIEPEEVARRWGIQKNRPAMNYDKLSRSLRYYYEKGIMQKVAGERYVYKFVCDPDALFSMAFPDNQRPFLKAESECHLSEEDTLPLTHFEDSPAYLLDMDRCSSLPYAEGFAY
# Method in brief: as §1
# HSF1 = HSF1 (Homo sapiens, UniProt Q00613 1-529); settings: protein: recombinant; tags: N-terminal GST; chain copies: 3; dsDNA, one strand shown
# Sequence of HSF1 (Q00613 whole entry): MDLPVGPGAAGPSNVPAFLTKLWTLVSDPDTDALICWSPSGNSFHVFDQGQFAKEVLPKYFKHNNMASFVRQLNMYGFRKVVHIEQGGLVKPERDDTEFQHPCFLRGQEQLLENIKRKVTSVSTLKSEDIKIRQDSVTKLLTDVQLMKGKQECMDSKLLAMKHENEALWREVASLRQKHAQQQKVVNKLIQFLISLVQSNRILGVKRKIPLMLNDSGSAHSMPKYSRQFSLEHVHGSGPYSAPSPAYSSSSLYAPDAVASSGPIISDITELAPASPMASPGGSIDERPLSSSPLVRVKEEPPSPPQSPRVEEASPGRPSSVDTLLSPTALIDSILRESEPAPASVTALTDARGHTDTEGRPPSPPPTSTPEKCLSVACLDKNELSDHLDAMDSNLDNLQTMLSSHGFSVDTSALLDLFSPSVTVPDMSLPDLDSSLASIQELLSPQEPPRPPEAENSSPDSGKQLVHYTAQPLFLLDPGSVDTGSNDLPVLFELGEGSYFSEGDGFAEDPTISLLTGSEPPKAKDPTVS
# Method in brief: as §1
# SPIC = target: T2, SPIC (Homo sapiens, UniProt Q8N5J4 1-248); settings: protein: recombinant; tags: N-terminal GST; dsDNA, one strand shown
# T2 sequence: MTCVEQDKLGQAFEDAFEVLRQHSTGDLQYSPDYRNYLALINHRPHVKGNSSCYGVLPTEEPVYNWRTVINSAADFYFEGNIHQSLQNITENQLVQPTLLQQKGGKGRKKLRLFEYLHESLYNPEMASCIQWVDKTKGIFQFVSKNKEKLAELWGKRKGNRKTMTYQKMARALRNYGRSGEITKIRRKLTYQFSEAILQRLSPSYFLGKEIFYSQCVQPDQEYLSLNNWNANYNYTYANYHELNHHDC
# Method in brief: as §1
# ELF4 = ELF4 (Homo sapiens, UniProt Q99607 1-663); settings: protein: recombinant; tags: N-terminal GST; dsDNA, one strand shown
# Sequence of ELF4 (Q99607 whole entry): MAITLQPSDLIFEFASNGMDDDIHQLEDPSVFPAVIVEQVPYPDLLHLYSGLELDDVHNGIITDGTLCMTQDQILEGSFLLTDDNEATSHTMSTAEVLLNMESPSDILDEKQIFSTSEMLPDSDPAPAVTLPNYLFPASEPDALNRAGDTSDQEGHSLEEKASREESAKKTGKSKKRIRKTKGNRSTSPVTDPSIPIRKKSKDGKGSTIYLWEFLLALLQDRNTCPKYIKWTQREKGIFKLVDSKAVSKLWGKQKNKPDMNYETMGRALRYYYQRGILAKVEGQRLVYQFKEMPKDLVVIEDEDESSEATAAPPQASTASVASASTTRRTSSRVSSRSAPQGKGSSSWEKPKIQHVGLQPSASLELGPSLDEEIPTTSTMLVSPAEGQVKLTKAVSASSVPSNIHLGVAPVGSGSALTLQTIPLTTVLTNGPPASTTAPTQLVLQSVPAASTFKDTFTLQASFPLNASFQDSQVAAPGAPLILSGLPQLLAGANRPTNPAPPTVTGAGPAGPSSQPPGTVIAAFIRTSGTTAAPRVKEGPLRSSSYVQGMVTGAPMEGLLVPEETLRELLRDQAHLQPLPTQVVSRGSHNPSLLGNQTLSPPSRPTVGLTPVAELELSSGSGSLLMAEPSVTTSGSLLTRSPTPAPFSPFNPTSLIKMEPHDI
# Method in brief: as §1
# ELK4 = target: T3, ELK4 (Homo sapiens, UniProt P28324-2 1-405); settings: protein: recombinant; tags: N-terminal GST; dsDNA, one strand shown
# T3 sequence: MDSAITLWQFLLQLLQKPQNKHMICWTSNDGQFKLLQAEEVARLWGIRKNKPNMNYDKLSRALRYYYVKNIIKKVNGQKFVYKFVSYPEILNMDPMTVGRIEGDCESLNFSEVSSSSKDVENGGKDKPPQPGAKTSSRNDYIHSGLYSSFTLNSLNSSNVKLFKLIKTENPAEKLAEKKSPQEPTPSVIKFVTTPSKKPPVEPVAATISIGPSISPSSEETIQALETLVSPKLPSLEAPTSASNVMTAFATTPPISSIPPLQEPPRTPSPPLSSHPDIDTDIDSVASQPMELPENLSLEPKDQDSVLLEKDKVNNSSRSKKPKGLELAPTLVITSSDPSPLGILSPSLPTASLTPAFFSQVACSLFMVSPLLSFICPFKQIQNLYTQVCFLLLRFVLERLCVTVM
# Method in brief: as §1
# ETV2 = target: T4, ETV2 (Homo sapiens, UniProt O00321 1-342); settings: protein: recombinant; tags: N-terminal GST; dsDNA, one strand shown
# T4 sequence: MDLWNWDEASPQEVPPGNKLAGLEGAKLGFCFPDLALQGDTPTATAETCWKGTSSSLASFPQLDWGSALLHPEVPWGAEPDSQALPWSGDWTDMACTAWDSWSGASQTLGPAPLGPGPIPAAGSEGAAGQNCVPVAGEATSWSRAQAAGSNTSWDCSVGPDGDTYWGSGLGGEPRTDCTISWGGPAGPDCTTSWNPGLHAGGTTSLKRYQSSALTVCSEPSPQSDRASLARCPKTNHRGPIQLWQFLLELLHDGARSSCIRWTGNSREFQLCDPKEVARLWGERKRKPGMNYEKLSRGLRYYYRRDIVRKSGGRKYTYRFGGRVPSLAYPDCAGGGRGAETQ
# Method in brief: as §1
# ELF3 = target: T5, ELF3 (Homo sapiens, UniProt P78545 1-371); settings: protein: recombinant; tags: N-terminal GST; dsDNA, one strand shown
# T5 sequence: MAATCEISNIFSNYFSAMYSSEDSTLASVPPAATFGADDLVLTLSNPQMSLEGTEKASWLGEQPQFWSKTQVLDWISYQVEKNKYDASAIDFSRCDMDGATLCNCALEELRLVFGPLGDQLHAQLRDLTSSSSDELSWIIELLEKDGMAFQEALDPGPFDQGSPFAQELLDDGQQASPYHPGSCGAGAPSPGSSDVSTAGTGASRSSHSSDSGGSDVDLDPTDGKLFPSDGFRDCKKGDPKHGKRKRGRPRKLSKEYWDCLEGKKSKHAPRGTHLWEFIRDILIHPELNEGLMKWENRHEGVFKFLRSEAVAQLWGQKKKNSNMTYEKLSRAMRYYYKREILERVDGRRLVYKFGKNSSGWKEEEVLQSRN
# Method in brief: as §1
# ETV1 = ETV1 (Homo sapiens, UniProt P50549 1-477); settings: protein: recombinant; tags: N-terminal GST; dsDNA, one strand shown
# Sequence of ETV1 (P50549 whole entry): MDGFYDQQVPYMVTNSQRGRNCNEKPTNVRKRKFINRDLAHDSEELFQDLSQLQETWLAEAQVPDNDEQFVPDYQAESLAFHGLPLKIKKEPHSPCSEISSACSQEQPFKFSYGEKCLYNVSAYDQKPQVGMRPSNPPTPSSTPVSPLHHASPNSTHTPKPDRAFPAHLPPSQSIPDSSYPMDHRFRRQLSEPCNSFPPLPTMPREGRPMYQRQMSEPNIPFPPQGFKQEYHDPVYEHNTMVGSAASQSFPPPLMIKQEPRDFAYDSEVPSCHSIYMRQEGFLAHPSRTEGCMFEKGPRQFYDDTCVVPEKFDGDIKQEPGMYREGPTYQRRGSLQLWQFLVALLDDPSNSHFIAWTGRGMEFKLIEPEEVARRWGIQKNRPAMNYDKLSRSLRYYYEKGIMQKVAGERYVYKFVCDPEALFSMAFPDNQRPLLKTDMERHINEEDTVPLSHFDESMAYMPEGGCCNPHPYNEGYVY
# Method in brief: as §1
# ERF = target: T6, ERF (Homo sapiens, UniProt P50548 1-548); settings: protein: recombinant; tags: N-terminal GST; dsDNA, one strand shown
# T6 sequence: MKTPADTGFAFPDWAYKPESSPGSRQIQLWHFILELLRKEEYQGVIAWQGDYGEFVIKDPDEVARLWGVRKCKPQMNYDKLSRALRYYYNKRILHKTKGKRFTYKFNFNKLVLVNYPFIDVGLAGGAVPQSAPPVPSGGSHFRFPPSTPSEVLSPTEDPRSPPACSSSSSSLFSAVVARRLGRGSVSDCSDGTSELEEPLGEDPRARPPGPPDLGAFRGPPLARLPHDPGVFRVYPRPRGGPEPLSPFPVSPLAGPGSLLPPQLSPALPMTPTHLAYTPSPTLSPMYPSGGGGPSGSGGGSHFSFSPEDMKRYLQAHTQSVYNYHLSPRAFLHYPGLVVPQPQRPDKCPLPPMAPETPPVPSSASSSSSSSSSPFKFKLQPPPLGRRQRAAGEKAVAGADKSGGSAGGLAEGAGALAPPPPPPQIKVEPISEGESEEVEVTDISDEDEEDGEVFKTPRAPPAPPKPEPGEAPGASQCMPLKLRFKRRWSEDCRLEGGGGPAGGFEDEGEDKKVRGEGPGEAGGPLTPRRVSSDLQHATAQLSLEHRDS
# Method in brief: as §1
# ETV3L = target: T7, ETV3L (Homo sapiens, UniProt Q6ZN32 1-361); settings: protein: recombinant; tags: N-terminal GST; dsDNA, one strand shown
# T7 sequence: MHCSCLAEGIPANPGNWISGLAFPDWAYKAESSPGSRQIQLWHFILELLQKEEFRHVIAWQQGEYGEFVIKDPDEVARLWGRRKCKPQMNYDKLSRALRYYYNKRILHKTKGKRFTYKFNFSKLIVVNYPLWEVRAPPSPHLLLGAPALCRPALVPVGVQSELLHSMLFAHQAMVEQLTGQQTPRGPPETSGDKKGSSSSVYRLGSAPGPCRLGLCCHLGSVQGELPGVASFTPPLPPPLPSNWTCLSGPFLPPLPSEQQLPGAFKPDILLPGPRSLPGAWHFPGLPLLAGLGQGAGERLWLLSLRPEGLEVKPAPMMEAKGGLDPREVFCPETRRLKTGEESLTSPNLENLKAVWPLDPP
# Method in brief: as §1
# ETS2 = target: T8, ETS2 (Homo sapiens, UniProt P15036 1-469); settings: protein: recombinant; tags: N-terminal GST; dsDNA, one strand shown
# T8 sequence: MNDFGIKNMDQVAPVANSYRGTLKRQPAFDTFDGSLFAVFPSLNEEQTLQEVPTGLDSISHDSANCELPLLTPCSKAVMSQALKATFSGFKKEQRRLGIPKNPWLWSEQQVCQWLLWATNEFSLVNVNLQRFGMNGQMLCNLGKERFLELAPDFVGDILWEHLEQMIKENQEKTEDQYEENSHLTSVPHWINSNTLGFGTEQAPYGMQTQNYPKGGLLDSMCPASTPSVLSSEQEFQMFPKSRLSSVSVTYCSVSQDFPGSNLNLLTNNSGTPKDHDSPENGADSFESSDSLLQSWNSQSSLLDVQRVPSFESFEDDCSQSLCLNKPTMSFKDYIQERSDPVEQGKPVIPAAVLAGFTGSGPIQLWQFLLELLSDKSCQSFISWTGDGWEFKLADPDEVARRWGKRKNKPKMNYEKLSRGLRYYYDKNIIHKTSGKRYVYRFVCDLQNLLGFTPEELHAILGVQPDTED
# Method in brief: as §1
# SPDEF = target: T9, SPDEF (Homo sapiens, UniProt O95238 1-335); settings: protein: recombinant; tags: N-terminal GST; dsDNA, one strand shown
# T9 sequence: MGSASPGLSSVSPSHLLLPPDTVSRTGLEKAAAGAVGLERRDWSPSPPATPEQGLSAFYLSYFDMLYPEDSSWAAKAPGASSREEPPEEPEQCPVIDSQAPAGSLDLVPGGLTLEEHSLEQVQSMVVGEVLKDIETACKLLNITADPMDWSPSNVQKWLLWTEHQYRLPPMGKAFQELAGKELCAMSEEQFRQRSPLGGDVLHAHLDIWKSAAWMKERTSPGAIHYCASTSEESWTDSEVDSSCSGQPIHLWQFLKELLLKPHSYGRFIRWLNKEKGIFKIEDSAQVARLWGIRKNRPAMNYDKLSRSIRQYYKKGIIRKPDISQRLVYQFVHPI
# Method in brief: as §1
# ETV7 = target: T10, ETV7 (Homo sapiens, UniProt Q9Y603 1-341); settings: protein: recombinant; tags: N-terminal GST; dsDNA, one strand shown
# T10 sequence: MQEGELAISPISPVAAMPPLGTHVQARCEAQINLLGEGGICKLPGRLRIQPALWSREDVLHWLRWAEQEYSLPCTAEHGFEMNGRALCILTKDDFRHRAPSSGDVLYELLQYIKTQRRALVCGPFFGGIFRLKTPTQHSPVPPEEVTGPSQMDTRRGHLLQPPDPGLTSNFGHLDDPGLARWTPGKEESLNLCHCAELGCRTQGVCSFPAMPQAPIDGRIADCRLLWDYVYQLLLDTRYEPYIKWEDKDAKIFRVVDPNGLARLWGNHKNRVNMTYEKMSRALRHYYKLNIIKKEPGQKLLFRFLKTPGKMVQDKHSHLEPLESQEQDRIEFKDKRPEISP
# Method in brief: as §1
# ELF5 = target: T11, ELF5 (Homo sapiens, UniProt Q9UKW6-2 1-255); settings: protein: recombinant; tags: N-terminal GST; dsDNA, one strand shown
# T11 sequence: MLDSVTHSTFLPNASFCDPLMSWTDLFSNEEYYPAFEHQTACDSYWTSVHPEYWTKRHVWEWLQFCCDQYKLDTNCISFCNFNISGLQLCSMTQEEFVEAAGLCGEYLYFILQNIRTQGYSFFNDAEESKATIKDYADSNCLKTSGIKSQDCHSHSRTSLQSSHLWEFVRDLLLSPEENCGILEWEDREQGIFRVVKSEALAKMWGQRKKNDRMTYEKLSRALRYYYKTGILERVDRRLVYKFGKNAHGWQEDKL
# Method in brief: as §1
# ETV3 = target: T12, ETV3 (Homo sapiens, UniProt P41162-2 1-143); settings: protein: recombinant; tags: N-terminal GST; dsDNA, one strand shown
# T12 sequence: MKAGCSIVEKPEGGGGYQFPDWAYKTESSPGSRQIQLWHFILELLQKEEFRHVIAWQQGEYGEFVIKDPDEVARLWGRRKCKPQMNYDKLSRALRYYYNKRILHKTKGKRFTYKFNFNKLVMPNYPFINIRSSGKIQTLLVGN
# Method in brief: as §1
# ETV6 = ETV6 (Homo sapiens, UniProt P41212 1-452); settings: protein: recombinant; tags: N-terminal GST; dsDNA, one strand shown
# Sequence of ETV6 (P41212 whole entry): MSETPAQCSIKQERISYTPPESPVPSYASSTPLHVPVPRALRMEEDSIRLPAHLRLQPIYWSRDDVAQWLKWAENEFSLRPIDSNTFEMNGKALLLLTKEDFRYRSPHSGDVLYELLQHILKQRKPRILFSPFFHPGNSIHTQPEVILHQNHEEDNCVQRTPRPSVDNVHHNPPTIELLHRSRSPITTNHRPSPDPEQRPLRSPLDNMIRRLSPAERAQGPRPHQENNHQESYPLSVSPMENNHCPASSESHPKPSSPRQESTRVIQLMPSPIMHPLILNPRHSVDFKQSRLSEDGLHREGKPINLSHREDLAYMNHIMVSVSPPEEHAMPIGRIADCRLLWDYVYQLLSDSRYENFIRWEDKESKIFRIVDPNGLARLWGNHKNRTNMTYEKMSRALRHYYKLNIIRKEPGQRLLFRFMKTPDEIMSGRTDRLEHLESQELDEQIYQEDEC
# Method in brief: as §1
sequence,measurement,setting,value
GGTTTC,binding signal,FEV,"1.55 fold enrichment (6-mer frequency, TF over GST control)"
same,binding signal,ETV5,"1.61 fold enrichment (6-mer frequency, TF over GST control)"
same,binding signal,HSF1,"1.16 fold enrichment (6-mer frequency, TF over GST control)"
same,binding signal,SPIC,"1.5 fold enrichment (6-mer frequency, TF over GST control)"
same,binding signal,ELF4,"1.49 fold enrichment (6-mer frequency, TF over GST control)"
same,binding signal,ELK4,"1.36 fold enrichment (6-mer frequency, TF over GST control)"
same,binding signal,ETV2,"1.43 fold enrichment (6-mer frequency, TF over GST control)"
same,binding signal,ELF3,"1.31 fold enrichment (6-mer frequency, TF over GST control)"
same,binding signal,ETV1,"1.64 fold enrichment (6-mer frequency, TF over GST control)"
same,binding signal,ERF,"1.49 fold enrichment (6-mer frequency, TF over GST control)"
same,binding signal,ETV3L,"1.52 fold enrichment (6-mer frequency, TF over GST control)"
same,binding signal,ETS2,"1.52 fold enrichment (6-mer frequency, TF over GST control)"
same,binding signal,SPDEF,"1.55 fold enrichment (6-mer frequency, TF over GST control)"
same,binding signal,ETV7,"1.38 fold enrichment (6-mer frequency, TF over GST control)"
same,binding signal,ELF5,"1.52 fold enrichment (6-mer frequency, TF over GST control)"
same,binding signal,ETV3,"1.46 fold enrichment (6-mer frequency, TF over GST control)"
same,binding signal,ETV6,"1.51 fold enrichment (6-mer frequency, TF over GST control)"
